From PubChem
SARS PLpro yeast = inhibitors of SARS-CoV papain-like protease in yeast | S. cerevisiae expressing SARS-CoV PLpro, growth rescue | Potency, µM (highest dose often 32.9 µM), for inactives: at the highest dose activity, positive = growth rescue, usual class: activators | hit rate 0.19% among 330,000 | AID 485353; calls by dose curve; note: potency is the fitted concentration of half-maximal effect; 0% is about no effect; nearly all actives have a fitted effect of over 55% in size
Pf growth 96h = P. falciparum growth inhibition at 96 hour, primary screen for plastid delayed-death inhibitors | P. falciparum luciferase reporter growth, 96 h | Potency, µM (top dose mostly 28.7 µM), without a hit: at the highest dose activity change, negative = inhibition, most hits filed as inhibitors | hit rate 6.9% among 320,000; note: potency is the fitted concentration of half-maximal effect; % is set by controls: 0 for no effect and ±100 for the full control effect
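P. falciparum expressing integrated firefly luciferase, in erythrocytes at 2% hematocrit, 0.05% parasitemia, incubated with compounds 96 h at 37 C, 5% CO2. Growth inhibition read as loss of luminescence; two-generation exposure targets delayed-death apicoplast inhibitors.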
Cycloheximide cs = affects cycloheximide protein synthesis inhibition readout, counter-screen | cell reporter, cycloheximide protein synthesis inhibition counterscreen | max response, % | hit rate 12% among 300,000 | AID 2314; in the data active = max response mostly above about 13%, no sharp cut-off; inactive = mostly below about 14%; note: read at 38.3 µM for the half of the compounds with a filed dose; 0% is about no effect
AMA1-RON2 inh = disrupts binding of P. falciparum AMA1 to RON2; AlphaScreen AMA1-biotinylated RON2 peptide binding; Potency, µM (series often up to 58.2 µM), inactives show at the top dose activity change, negative = inhibition, most hits filed as inhibitors; hit rate 0.2% among 360,000; AID 720542;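 note: potency is the fitted concentration of half-maximal effect; 0% = vehicle wells and -100% = peptide control; nearly all actives have a fitted effect of over 45% in size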
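AMA1 (3D7) with his tag at 25 nM final met compounds first, then biotinylated RON2 peptide at 25 nM; detection used donor plus acceptor beads, 10 µg/mL apiece, read by AlphaScreen after 30 min at room temperature.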
Shiga toxin inh = Shiga toxin inhibition; inhibition, % at 38.7 µM; Vero cells, Shiga toxin protein synthesis inhibition reporter; AID 2315; hit rate 9.2% among 290,000; in the data active = inhibition mostly above about 28%, no sharp cut-off; inactive = mostly below about 43%; note: 0% is about no effect
Pf growth 48h = inhibits P. falciparum growth in the first generation, 48 h. Potency, µM (highest dose often 28.7 µM), for inactives: at the highest dose activity change, negative = inhibition, most hits filed as inhibitors. hit rate 5.9% among 310,000. P. falciparum luciferase growth in erythrocytes, 48 h; note: potency is the fitted concentration of half-maximal effect; % is set by controls: 0 for no effect and ±100 for the full control effect
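In quantitative HTS format, infected erythrocytes bearing luciferase-reporter parasites were treated for a single generation at 37 C. Luminescence after adding detection reagent served as the growth measure.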
Numbers without * were called inactive; i = inactive; ? = inconclusive; . = no result given; [ ] = remark or other dose. This is a sample that favours compounds with a hit; in the whole collection about 19% have one here. Unless noted, calls come from the whole dose curve; as a rule, active = well fitted curve in the direction sought with a large enough effect; inconclusive = small, poorly fitted or top-dose-only effect, or another doubt; inactive = no such curve, though single readings can be large; an effect the other way counts as inactive or inconclusive.

SMILES	SARS PLpro yeast	Pf growth 96h	Cycloheximide cs	AMA1-RON2 inh	Shiga toxin inh	Pf growth 48h
O=c1[nH]c(=O)n(Cc2ccccc2)c2c1C(C(F)(F)F)(C(F)(F)F)N=C(c1ccco1)N2	1.0%	?	-1.4	23.0%	-14.5	?
CCOC(=O)c1ccc(N2CCN(c3ccccc3F)CC2)c(NC(=O)Nc2cccc(OC)c2)c1	-0.3%	?	4.4	-6.3%	-6.4	5.22µM*
Cc1cc(C(=O)COC(=O)c2ccc[nH]c2=O)c(C)n1-c1ccc(Br)cc1	-84.4%	-26.7%	48.1*	-3.0%	27.4*	-13.6%
Cc1ccc(C)c(OCc2cc(C(=O)N3CC[C@@H]4CCCC[C@H]4C3)no2)c1	-2.2%	-24.6%	33.0*	-13.9%	104.6*	8.9%
CCOc1ccccc1-c1ccc(C(=O)O)o1	.	.	-2.8	.	i	.
COc1ccc(CC(=O)O/N=C(\N)Cc2ccc(OC)cc2)cc1	-2.8%	?	-2.7	12.7%	27.7	30.4%
O=c1c2oc3ccccc3c2ncn1Cc1ccccc1F	7.4%	?	29.5*	16.9%	32.6	?
O=C(CSc1nnc(CNC(=O)c2cccs2)o1)Nc1ccc(F)cc1F	-1.6%	-19.1%	0.9	22.6%	-10.6	14.3%
CCOc1ccc(C(=O)Nc2ccccc2C#N)cc1[N+](=O)[O-]	-7.4%	-12.1%	-3.8	-6.6%	-3.0	7.1%
O=C(O)Cn1c(-c2ccccn2)nc2ccccc21	6.0%	127.2%	31.5*	86.7%	46.0*	59.1%
COc1ccc(CCC(=O)Nc2nnc(C(C)(C)C)s2)cc1	-2.6%	?	-2.8	-2.1%	14.2	19.3%
CC(C)NC(=O)Nc1cccc2c1O[C@H](CN(C)C(=O)NC1CCCCC1)[C@@H](C)CN([C@H](C)CO)C2=O	-4.3%	.	.	25.0%	.	.
COc1cc(C)ccc1OCc1cc(C(=O)NCCN2CCOCC2)no1	-6.1%	-13.3%	67.1*	2.4%	76.5*	23.9%
CC(C)(C)c1ccc(S(=O)(=O)NC(=O)C2(C)CCN2C(=O)C2(c3ccccc3)CC2)cc1 (stereo not drawn)	.	.	.	-5.4%	.	.
Cc1ccc(/C=C/C(=O)NCCc2cccc(Cl)c2)o1	-12.1%	-1.0%	28.7*	-5.5%	.	-26.7%
O=C(c1ccc(Cl)c(S(=O)(=O)N2CCOCC2)c1)N1CCCCCC1	-0.4%	8.1%	-6.5	11.1%	-4.9	5.2%
CCOC(=O)C1(Cc2ccccc2Cl)CCN(C(=O)CCn2ccnc2C)CC1	-1.3%	?	42.0*	-1.1%	68.1*	-15.3%
COc1ccc(CCNc2oc(COc3ccccc3Cl)nc2C#N)cc1OC	0.3%	3.7µM*	6.9	-22.0%	22.9	8.28µM*
COc1ccc(NC(=O)CC(C)c2ccccc2)c([N+](=O)[O-])c1 (stereo not drawn)	-3.3%	38.9%	19.0*	-4.4%[11.6 µM]	24.1	-3.8%
O=C(Nc1cccc(Cl)c1)ON=C1c2ccccc2-c2ccccc21	-31.9%	140.7%	24.1	-4.0%	41.3	7.7%
O=C(Nc1ccc(Cl)cc1)c1cccs1	.	15.1%	60.0*	15.7%	82.5*	38.6%
COc1ccc(CC(=O)NNC(=O)c2cccs2)cc1	-19.4%	2.94µM*	5.7	10.5%	5.0	30.7%
O=C(NCc1ccco1)c1noc2c1CCCCC2	-3.5%	?	33.0*	-5.8%	39.9*	63.1%
CCCCC[n+]1ccn(C2=C([O-])c3ccccc3C(=O)/C2=N\S(=O)(=O)c2ccccc2)c1	-0.4%	5.86µM*	-4.4	-14.7%	-7.0	2.94µM*
N/C(=N\OC(=O)c1ccc(OCC(F)(F)F)nc1)c1ccc(Cl)cc1	0.6%	?	-1.3	10.4%	-4.2	-36.7%
SMILES	SARS PLpro yeast	Pf growth 96h	Cycloheximide cs	AMA1-RON2 inh	Shiga toxin inh	Pf growth 48h
COC1=C(Nc2ccc(C)cc2)C(=O)c2ccccc2C1=O	-24.3%	1.17µM*	53.1*	10µM*	102.3*	2.33µM*
Cc1ccc(C2/C(=C(/O)c3cnn(-c4ccccc4)c3C)C(=O)C(=O)N2CCCN2CCOCC2)o1 (stereo not drawn)	-1.0%	243.8%	33.8*	.	54.4*	111.0%
CC1(C)CC(=O)C2=C(C1)OC1=C(C(=O)CC(C)(C)C1)C2c1ccc(O)cc1O	-22.7%	10.4µM*	-9.7	-5.1%	-14.7	11.7µM*
Cc1cc(OCC(=O)NC2CC(C)(C)NC(C)(C)C2)c2c(C)cc(=O)oc2c1	-0.9%	20.0%	9.8	0.0%	-8.6	-5.5%
CC(C)N(C)CCOC(=O)C1COc2ccccc2O1 (stereo not drawn)	1.3%	31.1%	1.5	-27.3%	6.5	32.1%
Cc1cccc(NC(=O)N2CCCC2C(=O)Nc2ccccc2)c1 (stereo not drawn)	0.1%	-20.7%	-1.4	8.8%	-10.9	?
COc1ccc(NC(=O)c2cc(-c3ccccc3)on2)cc1OC	-2.2%	-9.4%	7.4	-0.6%	.	48.5%
Cc1cccc(N/N=C(\C=N\N)C(=O)c2ccc(Br)cc2)c1	-11.1%	-25.7%	-2.5	.	20.7	11.7µM*
O=C(Nc1cc(Br)c(O)c(Br)c1)c1cccc(NC(=O)c2ccco2)c1	3.0%	7.38µM*	-3.8	-8.3%	.	?
CC(=O)Nc1ccc(S(=O)(=O)NCc2ccncc2)cc1	0.7%	1.7%	8.1	29.2%	-15.8	29.9%
COC(=O)c1ccc(C2Nc3ccc(/C(C)=N/NC(=O)C(OC)c4ccccc4)cc3C3C=CCC32)cc1 (stereo not drawn)	2.0%	4.15µM*	-3.8	-14.5%	0.7	?
O=C(OCc1ccccc1Cl)c1ccccc1C(=O)c1ccccc1	-25.8%	-46.2%	19.3*	50.7%	65.3*	25.9%
COc1cccc(CNC(=O)[C@@H]2CCCN2C(=O)[C@@H]2CCCN2)c1	.	.	.	6.8%	.	.
Cc1ccc[n+](CC(=O)Nc2ccc(C)c(C)c2)c1	.	?	-2.4	-3.5%	-9.7	-11.5%
CCCCCCCCN1C(=O)[C@H](CC(=O)N2CCN(C(=O)c3ccco3)CC2)C[C@@]2(C(=O)OC)CC(C)(C)CC=C12	.	.	.	0.0%	.	.
CNC(=S)SCCOc1ccccc1	0.3%	4.1%	20.8*	26.5%	101.4*	18.0%
CCC(=O)N1CC2(CC(c3cccc(NC(=O)COc4ccc(Cl)cc4)c3)=NO2)C[C@@H]1C(N)=O (stereo partly drawn)	0.7%	?	-3.1	.	-14.9	?
CCOc1cc(N2CCOCC2)c(OCC)cc1NC(=O)CN1C(=O)C2C3C=CC(C3)C2C1=O (stereo not drawn)	0.4%	?	-1.2	-2.2%	-4.7	-4.0%
CC1=NN(C(=S)Nc2ccccc2)C(c2ccccc2)C1 (stereo not drawn)	26.7%	2.62µM*	6.1	-10.0%	40.6	9.28µM*
CCC1Cc2c(nc(N)c3c(N)nc(N4CCOCC4)c(C#N)c23)O1 (stereo not drawn)	1.5%	?	2.7	-1.1%	2.1	-27.3%
